Experimental data taken from PubChem BioAssay (NCI).
Compounds without any hit were thinned out: in the full panel of roughly 79,000, 15% have a hit. Active and inactive are the calls of the source. Rule as the data show it: active = growth inhibition above about 70%; inactive = the rest.

Legend:
[1] = NCI Yeast Anticancer Drug Screen. Data for the rad50 strain (AID 155);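 also: 0% = growth of vehicle-only cultures of the same strain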; details: S. cerevisiae rad50 strain growth inhibition; at 50.0 µM; active compounds read high
Summary of the method: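 DNA repair mutant yeast, compound exposure, growth read-out; inhibition is taken relative to vehicle.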

[2] = NCI Yeast Anticancer Drug Screen. Data for the mec2-1 strain (AID 157); details: S. cerevisiae mec2-1 strain, at 50.0 µM, active compounds read high
Summary of the method: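 Compounds were applied to mec2-1 yeast cells. Their growth was then compared with that of vehicle-treated cultures to give growth inhibition.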

[3] = NCI Yeast Anticancer Drug Screen. Data for the sgs1 mgt1 strain (AID 161);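 also: 0% = growth of cultures given vehicle only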; details: S. cerevisiae sgs1 mgt1 strain, at 50.0 µM, active compounds read high
Summary of the method: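 Percent growth inhibition was derived by comparing compound-exposed mutant yeast with vehicle-exposed cultures. The strain carries alterations in DNA damage repair.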

[4] = NCI Yeast Anticancer Drug Screen. Data for the cln2 rad14 strain (AID 165);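 also: 0% = growth equal to vehicle treated cultures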; details: S. cerevisiae cln2 rad14 strain, at 50.0 µM, active compounds read high
Summary of the method: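 Strain: cln2 rad14 yeast, altered in cell cycle control and DNA damage repair. Read-out: growth inhibition vs vehicle.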

[5] = NCI Yeast Anticancer Drug Screen. Data for the bub3 strain (AID 167); details: S. cerevisiae bub3 mutant strain, at 50.0 µM, active compounds read high
Summary of the method: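 In this screen, a yeast mutant lacking normal mitotic checkpoint function is challenged with compound. Relative growth versus vehicle gives the inhibition value.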

[6] = NCI Yeast Anticancer Drug Screen. Data for the mlh1 rad18 strain (AID 175); details: S. cerevisiae mlh1 rad18 strain growth inhibition; at 50.0 µM; active compounds read high
Summary of the method: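 A repair-deficient yeast strain is exposed to test compound, and growth is scored relative to vehicle-treated controls.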

SMILES | growth inhibition [1] | growth inhibition [2] | growth inhibition [3] | growth inhibition [4] | growth inhibition [5] | growth inhibition [6]
CCC(=O)OC(OC(=O)CC)c1ccc2c(c1)OCO2 | -4.6% (inactive) | 0.7% (inactive) | 4.45% (inactive) | -18.9% (inactive) | 7.75% (inactive) | -1% (inactive)
Cc1cccc2c(N)c3cccc(C(=O)NCC[N+](C)(C)[O-])c3nc12 | 8.7% (inactive) | -13.3% (inactive) | 11.1% (inactive) | 31% (inactive) | 18.4% (inactive) | 20.6% (inactive)
COc1cccc(C(=O)C(CCC#N)c2ccccc2)c1 (stereo not drawn) | 24.8% (inactive) | 18.5% (inactive) | 31.4% (inactive) | 20.9% (inactive) | 42.8% (inactive) | 9.75% (inactive)
COc1ccc(N2C(=O)[C@@H](N=[N+]=[N-])[C@@H]2[C@H]2COC(C)(C)O2)cc1 | 1.95% (inactive) | -14.3% (inactive) | 1.3% (inactive) | 5% (inactive) | 3.35% (inactive) | 9% (inactive)
OCc1c(-c2ccc(Cl)cc2)c(-c2ccc(Cl)cc2)c2n1CCC2 | -0.65% (inactive) | -18% (inactive) | 1.3% (inactive) | 90.4% (active) | -2.35% (inactive) | -6.85% (inactive)
O=C1c2ccccc2C(=O)N1Nc1ccccc1 | 6.6% (inactive) | 3.2% (inactive) | 7.45% (inactive) | -8.1% (inactive) | 3.1% (inactive) | 16.5% (inactive)
CN1C(=O)N(C)C(=O)C(C)(NS(=O)(=O)c2ccc(NC(=O)CCC(=O)O)cc2)C1=O | 17.6% (inactive) | 11.6% (inactive) | 12.2% (inactive) | 16.1% (inactive) | 0.95% (inactive) | 24.3% (inactive)
CSCCCN(CCCSC)CCCSC | -12.6% (inactive) | -12.9% (inactive) | -0.3% (inactive) | 5.5% (inactive) | 4.5% (inactive) | -26.6% (inactive)
O=C(O)C1C(C(=O)O)C2C3C4C1C1C2C3C41 (stereo not drawn) | 2.9% (inactive) | 3.15% (inactive) | -4.2% (inactive) | -21.9% (inactive) | 13.3% (inactive) | -0.15% (inactive)
CCc1nnc2sc3c(Cl)c4nn5c(CC)nnc5sc4c(Cl)c3nn12 | 37.2% (inactive) | -6.2% (inactive) | 16.8% (inactive) | 24.2% (inactive) | -0.3% (inactive) | 12.5% (inactive)
CCOC(=O)C(=O)Cc1cc(=O)n(C)c2ccccc12 | 12.5% (inactive) | 16.1% (inactive) | 16.4% (inactive) | 1.8% (inactive) | 13.9% (inactive) | 1.5% (inactive)
N#CC(C#N)=CNc1ccccc1 | 5.4% (inactive) | -8.95% (inactive) | 7.5% (inactive) | -20.9% (inactive) | 9.7% (inactive) | 4.6% (inactive)
COc1ccc(-c2oc3ccccc3c(=O)c2O)cc1OC | 2.3% (inactive) | 9.9% (inactive) | 16.2% (inactive) | -10.8% (inactive) | 21.4% (inactive) | -11.1% (inactive)
COC(=O)[C@@]1(C)/C(=N/NS(=O)(=O)c2ccc(C)cc2)CCC[C@@H]1C | 11.4% (inactive) | -23% (inactive) | -7.15% (inactive) | 3.05% (inactive) | -1.4% (inactive) | -1.85% (inactive)
CCOC(=O)c1c[nH]c(=S)[nH]c1=O | 9.25% (inactive) | -8.4% (inactive) | 18.7% (inactive) | -15.1% (inactive) | -1.2% (inactive) | -10.8% (inactive)
CCC(C(=O)c1cccs1)C(O)(C(F)(F)F)C(F)(F)F (stereo not drawn) | -13.8% (inactive) | 4.6% (inactive) | -28.4% (inactive) | -83.2% (inactive) | -31.4% (inactive) | 22.9% (inactive)
c1ccc(-c2nsc3ccccc23)cc1 | 14.3% (inactive) | -6.35% (inactive) | -8.25% (inactive) | -31.1% (inactive) | -14.8% (inactive) | 5.75% (inactive)
CC(=O)Nc1nc2nccn2c(=O)[nH]1 | -5.7% (inactive) | -3.1% (inactive) | -6.5% (inactive) | -28.3% (inactive) | -2.4% (inactive) | 2% (inactive)
CCOC(=O)C(C#N)(Cc1ccccc1CC(C#N)(NC(C)=O)C(=O)OCC)NC(C)=O (stereo not drawn) | -4.9% (inactive) | -0.25% (inactive) | -10.1% (inactive) | -0.3% (inactive) | -3.4% (inactive) | 10.7% (inactive)

SMILES | growth inhibition [1] | growth inhibition [2] | growth inhibition [3] | growth inhibition [4] | growth inhibition [5] | growth inhibition [6]
CC(C)c1cc(C(C)C)c(S(=O)(=O)N/N=C2\CC3CCC2(C)C3(C)C)c(C(C)C)c1 (stereo not drawn) | -8.7% (inactive) | -16.9% (inactive) | -13.3% (inactive) | -4.35% (inactive) | -54.5% (inactive) | 0.65% (inactive)
CCCCOC(=O)c1ccccc1OC | -16.1% (inactive) | 7.2% (inactive) | -2.3% (inactive) | 16.9% (inactive) | 12.1% (inactive) | -6.9% (inactive)
CN(C)c1ccc(/C=C(\NC(=O)c2ccccc2)C(=O)NC(CC(=O)O)C(=O)O)cc1 (stereo not drawn) | 10.2% (inactive) | 1.45% (inactive) | 17.9% (inactive) | 7% (inactive) | -0.25% (inactive) | -0.55% (inactive)
CNC(=O)NCCc1c[nH]c2ccccc12 | -35.9% (inactive) | -19.9% (inactive) | -49.1% (inactive) | -24.1% (inactive) | -26.7% (inactive) | -40.9% (inactive)
CCOC(=O)C(NC(C)=O)(C(=O)OCC)C1CCCCC1=O (stereo not drawn) | -10.8% (inactive) | 2.65% (inactive) | -33.4% (inactive) | -3.4% (inactive) | -10.8% (inactive) | -20.5% (inactive)
O=c1[nH]cnc2c1CN(c1ccc(Cl)cc1)C2 | -14.5% (inactive) | 3.45% (inactive) | -11.3% (inactive) | -29.6% (inactive) | -19.2% (inactive) | -1.9% (inactive)
Cc1ccc(SC(=O)N2C(=S)NC(=NC3CCCCC3)C23CCCCC3)cc1 | -14% (inactive) | -9.05% (inactive) | -4.05% (inactive) | -41.3% (inactive) | -32.5% (inactive) | -24.5% (inactive)
COC1=NS(=O)(=O)C2(O1)c1ccccc1-c1ccccc12 | 15.2% (inactive) | 17.2% (inactive) | 11.4% (inactive) | 13.2% (inactive) | 25.8% (inactive) | 12.3% (inactive)
Cc1ccc(C2(O)CC(c3ccc([N+](=O)[O-])o3)=NN2C(=O)COc2ccccc2Cl)cc1 (stereo not drawn) | 46.1% (inactive) | -15.2% (inactive) | -0.45% (inactive) | 0.15% (inactive) | -1.9% (inactive) | -6.45% (inactive)
OCc1nnn2c1CCC2 | 4.95% (inactive) | 0.05% (inactive) | -2.15% (inactive) | 11.4% (inactive) | 10.4% (inactive) | -6.25% (inactive)
[N-]=[N+]=NCC1OCOC1C1OCOC1CN=[N+]=[N-] (stereo not drawn) | -6.85% (inactive) | 10.6% (inactive) | -4.05% (inactive) | -33.7% (inactive) | 4.2% (inactive) | -3.5% (inactive)
CCCCCC(=O)N1CCCCC1CC (stereo not drawn) | -8.55% (inactive) | 7.15% (inactive) | -19.6% (inactive) | -10.1% (inactive) | -25.6% (inactive) | -28.1% (inactive)
CN(C)c1nc(Oc2nc(N(C)C)nc(N(C)C)n2)nc(N(C)C)n1 | -21.8% (inactive) | -26.6% (inactive) | -30.9% (inactive) | -8.5% (inactive) | -21.4% (inactive) | -31.9% (inactive)
Cc1ccc(C2CCC(C#N)=CN2C)cc1 (stereo not drawn) | 11.5% (inactive) | -0.25% (inactive) | 1.5% (inactive) | -39.4% (inactive) | -13% (inactive) | 3.6% (inactive)
C=C(C)CCCC(C)C(O)C=O (stereo not drawn) | -8.85% (inactive) | 1.15% (inactive) | 1.55% (inactive) | 1.75% (inactive) | -5.35% (inactive) | -12.7% (inactive)
CC(=O)C1=C(C)C2CC3(C)CC(C2(C)C1)C3(C)C (stereo not drawn) | 8.45% (inactive) | -17.1% (inactive) | -0.95% (inactive) | 10.6% (inactive) | -9.75% (inactive) | -6% (inactive)
CCN(CC)CCOC(=O)Cc1ccccc1 | -8.9% (inactive) | -12.7% (inactive) | 19.9% (inactive) | 7.65% (inactive) | 6.5% (inactive) | 0.9% (inactive)
CCCCCC(=O)OCC(COC(=O)CCCCC)OC(=O)CCCCC | -2.65% (inactive) | 23.1% (inactive) | -5.05% (inactive) | 12.6% (inactive) | 10.9% (inactive) | 20.6% (inactive)
N/C(=N\S(=O)(=O)c1cc(C(F)(F)F)cc(C(F)(F)F)c1)c1ccncc1 | 4.95% (inactive) | 11.2% (inactive) | 23.9% (inactive) | 1.3% (inactive) | 19.6% (inactive) | 24.7% (inactive)
